Activity calls are given as the source filed them. Rule for the calls: active = hit-call score of the fitted dose curve at least 0.9, where 1 is the maximum; inactive = score below 0.9.
These molecules were tested on Tumor necrosis factor receptor 1 (TNFRSF1A), TNFRSF1A (gene 7132) (assay: LTEA_HepaRG_TNFRSF1A: Life Technologies and Expression Analysis (LTEA) Assay for Tumor necrosis factor receptor 1 (TNFRSF1A) using HepaRG (AID 2283535)). Conditions: mRNA level, 48 h; actives raise or lower the signal.
Experimental: LTEA_HepaRG is a cell based, multiplexed-readout assay that uses HepaRG, a human liver cell line, with measurements taken at 48 hours after chemical dosing on a 96-well plate.LTEA_HepaRG_TNFRSF1A is one of 102 assay component(s) measured in the LTEA HepaRG cell culture assay. It is a marker of Cell proliferation, survival, death.Data from the assay component LTEA_HepaRG_TNFRSF1A was analyzed into 1 endpoint. This assay endpoint, LTEA_HepaRG_TNFRSF1A, was analyzed with bidirectional fitting relative to DMSO as the negative control and baseline of activity. Using a type of inducible reporter, measures of mRNA induction for gain or loss-of-signal activity can be used to understand regulation of transcription factor activity. To generalize the intended target to other relatable targets, this assay endpoint is annotated to the cytokine receptor intended target family, where the subfamily is TNF receptor.
A total of 1060 chemcials from the ToxCast library were tested in eight-point concentration-response experiments. Cell culture and cytotoxicity assays were conducted at Thermo Fisher Scientific's Custom Services facility (Madison, WI). A single lot of human HepaRG cells (Thermo Fisher Scientific, Frederick, MD) was used for the cell culture experiments. 96-well format collagen type I coated plates of human HepaRG cells were prepared using established methods. Briefly, cryopreserved HepaRG cells were thawed, plated at a density of approximately 100,000 cells/well in HepaRG Thaw, Plate, and General Purpose media (HPRG770, Thermo Fisher Scientific), and incubated for 48 hours. 0.5% DMSO was selected as vehicle control to balance the requisite need of DMSO in HepaRG cultures to maintain differentiation (for example, baseline metabolism, proportions of hepatocytes vs. cholangiocytes), while enabling further hepatic receptor pathway activation (for example, PXR and CAR) in response to chemical exposure. 48 hours after plating, the culture medium was replaced with HepaRG Serum-Free Incudtion Media. Cells were exposed to each test chemical in duplicate and maintained in CO2 incubators for another 48 hours. Chemical plates were thawed to room temperature and 200x concentrations of treatment groups were prepared. 8-point conentration-reponse curves were made with the highest exposure at 100 uM, followed by half-log dilutions, all in 0.5% DMSO. Each test plate contained variouse controls, induction positive controls (1mM phenobarbital), cytotoxicity positive controls ([…] aflatoxin B1), vehicle controls (0.5% DMSO), and total lysis controls (0.5% DMSO). Cell morphology images were taken using an Essen IncuCyte FLR automated microscope, with six 96-well plates imaged in about 24 minutes. Images were captured and exported and JPEG files. Spent culture media was transfered to black-well plates for the LDH assay, and remaining media was sorted at -80 C for later use. Cells were treated with RLT buffer and frozen until shipped for gene expression analysis. Total RNA was isolated from the cell suspension in 75 uL of Buffer RLT (Qiagen, Germantown, MD 20874) by Quintiles/Expression Analysis (Durham, NC) using a custom isolation procedure. Total RNA from each plate well was transferred to a preamplification plate. Fluidigm's 96.96 Dynamic ArrayTM (Fluidigm, Amsterdam, the Netherlands) technology was used for gene expression analyses by quantitative reverse transcription polymerase chain reaction (qRT-PCR, performed by Quintiles/Expression Analysis, Durham, NC)89. Standard TaqManTM Assays (Applied Biosystems/ThermoFisher Scientific, Foster City, CA) were used to assess the expression of 93 genes selected based on their selectivity and sensitivity to important hepatic receptors known to be modulated by environmental chemicals; importance in human hepatocyte functionality; and hepatotoxicity. […]

Row | Compound | outcome | AC50
1 | CCCCC(CC)COP(=O)(OCC(CC)CCCC)OCC(CC)CCCC (stereo not given) | inactive | –
2 | O=C(O)c1cccnc1 | inactive | –
3 | CSc1ccc(Oc2ccc(S(N)(=O)=O)cc2CN(C)C)cc1C | inactive | –
4 | CC(=O)OC1CC(C)OC(C)O1 (stereo not given) | inactive | –
5 | CS(=O)(=O)c1ccc([C@@H](C[C@H]2CCC(=O)C2)C(=O)Nc2cnccn2)cc1Cl | – | 14.8 µM (active)
6 | O=[Si]=O | inactive | –
7 | O=C1OC(c2ccc(O)cc2)(c2ccc(O)cc2)c2ccccc21 | inactive | –
8 | CC(C)(C)c1ccccc1 | inactive | –
9 | CCc1nc(N)nc(N)c1-c1ccc(Cl)cc1 | inactive | –
10 | CCCCC(CC)COC(=O)CCCCCCCC(=O)OCC(CC)CCCC (stereo not given) | inactive | –
11 | NCCOCCOCCN | inactive | –
12 | CCCCCCCCCCCCCCCCO | inactive | –
13 | C/C=C/C=C/C(=O)O | inactive | –
14 | COC(=O)[C@H]1[C@H]2C[C@@H]3c4[nH]c5cc(OC)ccc5c4CCN3C[C@H]2C[C@@H](OC(=O)c2cc(OC)c(OC)c(OC)c2)[C@@H]1OC | inactive | –
15 | Oc1ccc(O)cc1 | inactive | –
16 | CN(C)CCCN(C)CCCN(C)C | inactive | –
17 | CC(=O)OCC(COC(C)=O)OC(C)=O | inactive | –
18 | C=CCCCCCCCCCCCC | inactive | –
19 | CC(C)c1cccc(C(C)C)c1 | inactive | –
20 | Cn1cnc2c1c(=O)[nH]c(=O)n2C | inactive | –

Row | Compound | outcome | AC50
21 | Cc1cc(SC2=C(O)C[C@@](CCc3ccc(N)cc3)(C(C)C)OC2=O)c(C(C)(C)C)cc1CO | inactive | –
22 | Nc1nc(=S)c2[nH]cnc2[nH]1 | inactive | –
23 | c1ccc2occc2c1 | inactive | –
24 | O=C(O)c1[nH]n(-c2ccc(S(=O)(=O)O)cc2)c(=O)c1N=Nc1ccc(S(=O)(=O)O)cc1 | inactive | –
25 | NC=O | inactive | –
26 | CCCCCCCC(=O)OC | inactive | –
27 | CC(=O)O[C@]1(C(C)=O)CC[C@H]2[C@@H]3C=C(Cl)C4=CC(=O)[C@@H]5C[C@@H]5[C@]4(C)[C@H]3CC[C@@]21C | inactive | –
28 | CCCCCCC(CCCCCCCCCCC(=O)OCC(COC(C)=O)OC(C)=O)OC(C)=O (stereo not given) | inactive | –
29 | O=C(O)CN(CC(=O)O)CC(=O)O | inactive | –
30 | S=c1[nH]c2ccccc2s1 | inactive | –
31 | CCOCCOCCO | inactive | –
32 | CCCC(=O)O | inactive | –
33 | CC1=C(C)S(=O)(=O)CCS1(=O)=O | inactive | –
34 | CC(C)COC(=O)CCCCC(=O)OCC(C)C | inactive | –
35 | COc1ccc(OC(F)(F)F)cc1CN[C@H]1CCCN[C@H]1c1ccccc1 | – | 93.1 µM (active)
36 | CC(COCC(C)OC(=O)c1ccccc1)OC(=O)c1ccccc1 (stereo not given) | inactive | –
37 | Cc1ccc(-c2cc(C(F)(F)F)nn2-c2ccc(S(N)(=O)=O)cc2)cc1 | – | 93.5 µM (active)
38 | COc1ccc(C(=O)Nc2nc3ccccc3c(NCc3ccccc3)c2C#N)cc1 | inactive | –
39 | CCCCC(CC)CO (stereo not given) | inactive | –
40 | CC(C)NCC(O)c1ccc(O)c(O)c1 (stereo not given) | inactive | –
